Laboratory results: the supplement of paper PMC11732987, “Enantioselective OTUD7B fragment discovery through chemoproteomics screening and high-throughput optimisation” (Communications Chemistry, 2025)

What was measured:
Test in all cases: log2 ratio of Biotin-Ahx-Ub-VS probe labelling (fragment/DMSO); higher = less target engagement (more negative = stronger competition), active = hit call of the paper (q ≤ 0.05, log2 ratio ≤ -1)
Conditions in all cases: compound concentration: 200 uM; treatment time: 3 h
[1] = biological target: USP34 (UniProt Q70CQ2)
USP34, sequence (Q70CQ2 whole entry, the tested form may be a part): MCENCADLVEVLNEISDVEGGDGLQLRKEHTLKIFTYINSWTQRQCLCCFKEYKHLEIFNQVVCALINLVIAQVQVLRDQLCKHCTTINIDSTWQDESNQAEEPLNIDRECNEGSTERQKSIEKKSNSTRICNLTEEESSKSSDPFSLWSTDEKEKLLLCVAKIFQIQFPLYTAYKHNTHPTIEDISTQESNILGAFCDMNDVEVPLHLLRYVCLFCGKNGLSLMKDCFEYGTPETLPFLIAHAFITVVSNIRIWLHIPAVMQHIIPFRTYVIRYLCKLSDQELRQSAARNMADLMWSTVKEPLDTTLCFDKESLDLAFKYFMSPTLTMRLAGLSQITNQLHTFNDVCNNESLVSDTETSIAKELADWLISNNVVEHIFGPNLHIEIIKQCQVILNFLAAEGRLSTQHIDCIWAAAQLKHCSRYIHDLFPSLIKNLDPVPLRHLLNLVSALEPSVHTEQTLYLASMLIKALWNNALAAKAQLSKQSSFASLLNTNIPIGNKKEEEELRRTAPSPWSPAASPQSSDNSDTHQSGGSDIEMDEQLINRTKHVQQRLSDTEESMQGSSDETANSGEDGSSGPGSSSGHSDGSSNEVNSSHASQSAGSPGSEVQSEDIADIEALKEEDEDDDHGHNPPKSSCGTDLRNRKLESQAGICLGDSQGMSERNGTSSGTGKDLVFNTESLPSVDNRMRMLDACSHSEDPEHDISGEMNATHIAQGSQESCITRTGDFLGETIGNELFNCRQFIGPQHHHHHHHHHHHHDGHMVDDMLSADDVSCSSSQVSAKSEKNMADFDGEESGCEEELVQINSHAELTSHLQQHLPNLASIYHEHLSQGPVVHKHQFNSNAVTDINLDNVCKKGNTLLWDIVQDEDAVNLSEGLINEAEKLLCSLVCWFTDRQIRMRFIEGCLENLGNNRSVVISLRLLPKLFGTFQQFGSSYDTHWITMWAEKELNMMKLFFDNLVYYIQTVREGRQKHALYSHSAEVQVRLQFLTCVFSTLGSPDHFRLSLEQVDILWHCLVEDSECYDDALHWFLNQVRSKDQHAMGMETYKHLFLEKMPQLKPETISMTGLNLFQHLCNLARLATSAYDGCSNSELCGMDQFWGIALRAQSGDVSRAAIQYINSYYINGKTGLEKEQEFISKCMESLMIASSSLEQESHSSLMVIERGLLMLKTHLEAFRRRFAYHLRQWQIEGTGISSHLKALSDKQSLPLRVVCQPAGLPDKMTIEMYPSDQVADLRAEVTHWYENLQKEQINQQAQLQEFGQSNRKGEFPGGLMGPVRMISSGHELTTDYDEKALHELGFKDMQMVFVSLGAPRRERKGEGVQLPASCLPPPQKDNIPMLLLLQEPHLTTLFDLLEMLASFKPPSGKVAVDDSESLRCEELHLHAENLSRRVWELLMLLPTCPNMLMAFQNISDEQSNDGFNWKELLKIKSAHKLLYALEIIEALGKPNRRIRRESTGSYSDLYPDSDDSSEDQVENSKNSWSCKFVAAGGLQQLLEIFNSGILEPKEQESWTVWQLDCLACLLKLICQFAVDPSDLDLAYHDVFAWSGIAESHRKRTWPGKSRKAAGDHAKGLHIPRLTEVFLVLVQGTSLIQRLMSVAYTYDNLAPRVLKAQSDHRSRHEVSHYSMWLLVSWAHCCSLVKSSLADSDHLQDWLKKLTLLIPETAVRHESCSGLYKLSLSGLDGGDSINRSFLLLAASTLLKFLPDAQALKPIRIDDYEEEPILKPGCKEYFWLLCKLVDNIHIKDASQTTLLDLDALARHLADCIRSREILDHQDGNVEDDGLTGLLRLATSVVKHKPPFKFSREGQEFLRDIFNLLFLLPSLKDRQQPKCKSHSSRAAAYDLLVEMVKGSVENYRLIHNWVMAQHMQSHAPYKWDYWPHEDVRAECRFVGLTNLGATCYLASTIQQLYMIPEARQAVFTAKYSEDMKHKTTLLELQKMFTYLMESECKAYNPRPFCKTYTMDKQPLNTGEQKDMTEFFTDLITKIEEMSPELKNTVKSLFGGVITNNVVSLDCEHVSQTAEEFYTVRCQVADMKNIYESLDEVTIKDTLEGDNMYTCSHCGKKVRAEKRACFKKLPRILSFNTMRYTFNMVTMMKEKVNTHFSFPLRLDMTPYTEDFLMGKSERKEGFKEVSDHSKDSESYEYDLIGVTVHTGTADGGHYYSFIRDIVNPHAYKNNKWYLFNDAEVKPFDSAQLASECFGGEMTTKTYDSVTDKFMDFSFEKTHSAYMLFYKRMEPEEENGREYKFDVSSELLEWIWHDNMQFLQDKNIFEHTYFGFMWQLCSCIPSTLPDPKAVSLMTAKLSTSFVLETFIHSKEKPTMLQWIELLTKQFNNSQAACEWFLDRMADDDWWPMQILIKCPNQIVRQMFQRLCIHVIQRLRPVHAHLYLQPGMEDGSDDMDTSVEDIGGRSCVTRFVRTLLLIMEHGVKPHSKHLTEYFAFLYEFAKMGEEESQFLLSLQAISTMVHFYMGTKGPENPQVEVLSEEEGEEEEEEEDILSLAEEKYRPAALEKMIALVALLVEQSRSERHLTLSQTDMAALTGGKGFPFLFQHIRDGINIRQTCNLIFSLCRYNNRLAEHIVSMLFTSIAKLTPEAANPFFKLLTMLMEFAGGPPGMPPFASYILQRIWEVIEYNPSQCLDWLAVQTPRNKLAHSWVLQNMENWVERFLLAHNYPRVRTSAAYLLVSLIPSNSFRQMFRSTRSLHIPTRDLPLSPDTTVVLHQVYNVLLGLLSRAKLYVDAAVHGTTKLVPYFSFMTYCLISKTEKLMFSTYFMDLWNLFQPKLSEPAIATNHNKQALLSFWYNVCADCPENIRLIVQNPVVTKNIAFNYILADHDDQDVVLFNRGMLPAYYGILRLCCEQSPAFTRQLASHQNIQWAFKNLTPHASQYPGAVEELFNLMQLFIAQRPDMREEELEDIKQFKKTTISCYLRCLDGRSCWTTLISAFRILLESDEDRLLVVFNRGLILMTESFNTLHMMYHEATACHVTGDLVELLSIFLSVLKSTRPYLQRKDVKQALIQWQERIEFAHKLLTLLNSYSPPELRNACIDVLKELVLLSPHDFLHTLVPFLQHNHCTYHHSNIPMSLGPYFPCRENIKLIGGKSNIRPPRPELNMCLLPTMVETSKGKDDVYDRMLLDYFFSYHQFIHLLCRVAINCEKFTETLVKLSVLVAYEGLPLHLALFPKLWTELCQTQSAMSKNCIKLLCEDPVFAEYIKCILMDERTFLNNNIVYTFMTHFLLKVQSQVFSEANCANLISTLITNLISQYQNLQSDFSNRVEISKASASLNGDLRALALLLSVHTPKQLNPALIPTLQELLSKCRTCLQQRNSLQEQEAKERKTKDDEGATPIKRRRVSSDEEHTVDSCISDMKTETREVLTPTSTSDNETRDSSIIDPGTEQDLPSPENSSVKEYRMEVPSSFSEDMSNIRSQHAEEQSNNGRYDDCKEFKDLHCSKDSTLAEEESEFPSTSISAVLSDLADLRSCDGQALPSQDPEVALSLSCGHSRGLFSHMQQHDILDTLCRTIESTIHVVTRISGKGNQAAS
In short: (§1)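 Labelled DUBs from HEK293T lysate were NeutrAvidin-enriched, digested with LysC and trypsin, and run by diaPASEF LC-MS/MS. Before that, each 495 µg sample in Tris/CHAPS/IGEPAL buffer with protease inhibitors was treated in triplicate with fragment at 200 µM or vehicle for 3 h, then with Biotin-Ahx-Ub-VS at 0.5 µM final for 1 h. Values are average log2 ratios of fragment over vehicle by unpaired t-test, based on global-median-normalised Spectronaut label-free quantities from proteins with ≥2 unique peptides.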

[2] = biological target: T1, USP36 (UniProt Q9P275)
T1 sequence (whole entry): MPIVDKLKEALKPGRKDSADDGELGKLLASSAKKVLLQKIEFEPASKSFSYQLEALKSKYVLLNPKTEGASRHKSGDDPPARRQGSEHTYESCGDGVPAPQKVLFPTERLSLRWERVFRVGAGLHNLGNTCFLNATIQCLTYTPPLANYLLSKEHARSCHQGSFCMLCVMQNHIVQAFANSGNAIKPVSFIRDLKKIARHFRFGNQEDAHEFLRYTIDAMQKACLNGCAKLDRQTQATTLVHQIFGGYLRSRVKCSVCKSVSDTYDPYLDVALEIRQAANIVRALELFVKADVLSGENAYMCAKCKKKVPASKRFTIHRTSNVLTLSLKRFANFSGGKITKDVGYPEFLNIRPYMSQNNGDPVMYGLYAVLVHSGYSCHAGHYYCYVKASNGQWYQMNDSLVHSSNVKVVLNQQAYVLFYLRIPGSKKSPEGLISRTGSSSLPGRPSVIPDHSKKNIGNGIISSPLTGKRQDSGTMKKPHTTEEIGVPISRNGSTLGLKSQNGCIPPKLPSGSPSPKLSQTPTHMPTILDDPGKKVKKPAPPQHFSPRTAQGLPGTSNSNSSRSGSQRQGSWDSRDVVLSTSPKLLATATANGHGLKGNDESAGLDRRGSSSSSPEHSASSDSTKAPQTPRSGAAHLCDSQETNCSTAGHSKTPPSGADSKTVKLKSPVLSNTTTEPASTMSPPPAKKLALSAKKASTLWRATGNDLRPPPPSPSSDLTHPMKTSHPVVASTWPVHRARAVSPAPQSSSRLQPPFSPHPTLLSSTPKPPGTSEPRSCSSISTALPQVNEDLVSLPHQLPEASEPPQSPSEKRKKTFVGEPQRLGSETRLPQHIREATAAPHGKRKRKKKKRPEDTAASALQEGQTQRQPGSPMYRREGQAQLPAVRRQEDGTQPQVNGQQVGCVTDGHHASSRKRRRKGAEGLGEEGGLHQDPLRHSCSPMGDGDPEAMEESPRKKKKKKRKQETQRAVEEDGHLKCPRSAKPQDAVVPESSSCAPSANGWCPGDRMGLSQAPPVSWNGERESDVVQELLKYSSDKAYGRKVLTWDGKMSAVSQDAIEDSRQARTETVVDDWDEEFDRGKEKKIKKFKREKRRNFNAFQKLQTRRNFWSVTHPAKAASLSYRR
In short: as §1

[3] = biological target: T2, USP38 (UniProt Q8NB14)
T2 sequence (whole entry): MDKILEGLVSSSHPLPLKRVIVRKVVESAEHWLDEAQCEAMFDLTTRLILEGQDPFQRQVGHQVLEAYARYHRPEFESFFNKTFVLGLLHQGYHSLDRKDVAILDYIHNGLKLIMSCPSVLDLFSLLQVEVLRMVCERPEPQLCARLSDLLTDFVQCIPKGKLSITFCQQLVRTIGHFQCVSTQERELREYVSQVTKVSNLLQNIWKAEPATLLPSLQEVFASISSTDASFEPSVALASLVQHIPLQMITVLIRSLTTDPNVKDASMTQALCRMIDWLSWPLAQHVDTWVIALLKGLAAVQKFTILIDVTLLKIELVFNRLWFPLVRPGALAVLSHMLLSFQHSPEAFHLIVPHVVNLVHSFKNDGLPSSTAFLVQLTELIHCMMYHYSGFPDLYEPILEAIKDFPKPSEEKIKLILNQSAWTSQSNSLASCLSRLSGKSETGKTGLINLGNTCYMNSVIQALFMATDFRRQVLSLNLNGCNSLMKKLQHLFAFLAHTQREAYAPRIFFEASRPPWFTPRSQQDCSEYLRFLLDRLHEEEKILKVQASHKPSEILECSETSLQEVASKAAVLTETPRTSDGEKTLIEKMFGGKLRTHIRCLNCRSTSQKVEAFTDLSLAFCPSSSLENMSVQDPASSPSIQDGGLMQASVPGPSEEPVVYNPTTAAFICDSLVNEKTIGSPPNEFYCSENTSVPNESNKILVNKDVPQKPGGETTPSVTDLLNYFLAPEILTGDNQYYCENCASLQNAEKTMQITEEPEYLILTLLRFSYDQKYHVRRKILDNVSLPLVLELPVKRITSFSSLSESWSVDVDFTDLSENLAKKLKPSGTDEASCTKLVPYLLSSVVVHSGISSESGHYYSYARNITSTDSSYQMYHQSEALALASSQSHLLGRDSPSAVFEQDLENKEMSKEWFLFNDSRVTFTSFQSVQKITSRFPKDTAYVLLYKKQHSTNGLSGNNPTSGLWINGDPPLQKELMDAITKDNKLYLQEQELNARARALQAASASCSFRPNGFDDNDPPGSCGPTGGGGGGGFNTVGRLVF
In short: as §1

[4] = biological target: T3, USP39 (UniProt Q53GS9)
T3 sequence (whole entry): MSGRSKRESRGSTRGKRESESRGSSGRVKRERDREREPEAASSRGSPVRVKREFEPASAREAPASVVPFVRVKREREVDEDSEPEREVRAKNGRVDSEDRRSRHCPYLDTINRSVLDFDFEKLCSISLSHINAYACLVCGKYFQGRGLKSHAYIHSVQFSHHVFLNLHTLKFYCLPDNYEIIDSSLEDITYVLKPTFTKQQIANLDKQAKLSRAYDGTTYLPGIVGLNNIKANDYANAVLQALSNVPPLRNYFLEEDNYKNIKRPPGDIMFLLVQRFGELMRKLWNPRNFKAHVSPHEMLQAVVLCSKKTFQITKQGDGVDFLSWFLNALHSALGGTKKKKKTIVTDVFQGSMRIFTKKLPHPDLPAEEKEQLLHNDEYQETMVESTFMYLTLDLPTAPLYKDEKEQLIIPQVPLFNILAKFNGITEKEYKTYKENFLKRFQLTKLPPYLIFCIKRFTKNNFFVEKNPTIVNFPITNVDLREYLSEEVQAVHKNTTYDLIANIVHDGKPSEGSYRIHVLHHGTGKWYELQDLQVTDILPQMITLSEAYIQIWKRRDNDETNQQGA
In short: as §1

[5] = biological target: T4, USP4 (UniProt Q13107)
T4 sequence (whole entry): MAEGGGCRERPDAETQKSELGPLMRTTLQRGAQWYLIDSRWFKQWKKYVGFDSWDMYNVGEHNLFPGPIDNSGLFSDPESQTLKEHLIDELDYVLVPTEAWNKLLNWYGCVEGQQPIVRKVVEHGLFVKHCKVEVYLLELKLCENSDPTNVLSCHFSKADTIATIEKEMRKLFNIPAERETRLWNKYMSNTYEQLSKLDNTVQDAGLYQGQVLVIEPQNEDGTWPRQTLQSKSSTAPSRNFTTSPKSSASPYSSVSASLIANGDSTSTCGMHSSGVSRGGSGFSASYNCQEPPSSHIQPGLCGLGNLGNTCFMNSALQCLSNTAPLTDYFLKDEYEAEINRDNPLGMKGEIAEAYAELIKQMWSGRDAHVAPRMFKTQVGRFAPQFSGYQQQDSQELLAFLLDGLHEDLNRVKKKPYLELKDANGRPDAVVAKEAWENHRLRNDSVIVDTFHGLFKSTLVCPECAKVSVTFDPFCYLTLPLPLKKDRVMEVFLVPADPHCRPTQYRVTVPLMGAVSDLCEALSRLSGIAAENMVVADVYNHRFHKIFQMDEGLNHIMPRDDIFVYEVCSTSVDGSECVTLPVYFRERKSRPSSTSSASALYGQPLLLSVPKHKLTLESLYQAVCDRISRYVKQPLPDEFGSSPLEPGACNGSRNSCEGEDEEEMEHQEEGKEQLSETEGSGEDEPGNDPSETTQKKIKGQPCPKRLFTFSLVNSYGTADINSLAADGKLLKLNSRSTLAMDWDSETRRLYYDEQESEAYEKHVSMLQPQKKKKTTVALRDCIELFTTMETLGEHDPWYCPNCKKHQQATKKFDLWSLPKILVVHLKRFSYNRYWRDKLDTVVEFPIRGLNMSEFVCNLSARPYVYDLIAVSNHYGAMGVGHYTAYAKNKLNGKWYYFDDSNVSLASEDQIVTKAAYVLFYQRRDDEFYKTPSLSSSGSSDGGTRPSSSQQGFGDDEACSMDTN
In short: as §1

Measured: log2 ratio of Biotin-Ahx-Ub-VS probe labelling

Cc1ccc(CN(CCO)C(=O)CCl)cc1
inactive: [1] 0.0432 | [2] -0.00999 | [3] -0.303 | [4] -0.0925 | [5] -0.21
